# Results as given in PubChem BioAssay (EPA / NIEHS).
# The source made the active and inactive calls. The calls were made as follows: active = hit-call score of the fitted dose curve at least 0.9, where 1 is the maximum; inactive = score below 0.9.
# Tests used:
# [1] = ATG_PBREM_CIS: Attagene CIS-FACTORIAL HepG2 Assay for human Phenobarbital-responsive Enhancer Module (PBREM) (AID 2282955); details: HepG2 PBREM cis-reporter, Attagene multiplexed transcription; actives raise or lower the signal
# How it was run: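 Fluorescence of labelled reporter cDNA fragments, resolved by capillary electrophoresis, gives mRNA induction in transfected HepG2 cells treated for 24 h; DMSO serves as negative control and baseline.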
# [2] = molecular target: Paired box protein Pax-6 (Homo sapiens) (UniProt P26367); assay: ATG_Pax6_CIS: Attagene CIS-FACTORIAL HepG2 Assay for human Paired Box 6 (PAX6) (AID 2282956); details: HepG2 CIS-FACTORIAL PAX6 reporter transcription, RNA readout; actives raise or lower the signal
# Chain of Paired box protein Pax-6 (Homo sapiens) (P26367 whole entry, looked up): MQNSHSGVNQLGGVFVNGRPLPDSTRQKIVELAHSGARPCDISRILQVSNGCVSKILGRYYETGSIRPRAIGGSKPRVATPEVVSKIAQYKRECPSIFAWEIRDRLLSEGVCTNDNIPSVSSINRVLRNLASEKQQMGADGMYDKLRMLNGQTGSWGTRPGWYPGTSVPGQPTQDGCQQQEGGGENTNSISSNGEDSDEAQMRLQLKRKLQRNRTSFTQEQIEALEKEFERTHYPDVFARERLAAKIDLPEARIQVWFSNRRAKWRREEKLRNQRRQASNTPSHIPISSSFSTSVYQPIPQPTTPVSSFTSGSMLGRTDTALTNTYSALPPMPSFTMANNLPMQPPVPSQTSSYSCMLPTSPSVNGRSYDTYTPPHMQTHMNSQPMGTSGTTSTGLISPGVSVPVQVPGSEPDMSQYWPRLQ
# How it was run: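 Fluorescent RT-PCR products separated by capillary electrophoresis report PAX6-linked promoter mRNA in HepG2 cells 24 h post-dose. Curves fitted bidirectionally, DMSO as negative control.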
# [3] = ATG_PXRE_CIS: Attagene CIS-FACTORIAL HepG2 Assay for human Pregnane X Receptor Element (PXRE) (AID 2282957); details: HepG2 Attagene CIS-FACTORIAL PXRE reporter, mRNA; actives raise or lower the signal
# How it was run: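 Bidirectional activity, baselined to DMSO, derived from reporter mRNA fluorescence (RT-PCR plus capillary electrophoresis) in HepG2 cells bearing cis-promoter reporter units, 24 h exposure.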
# [4] = ATG_RORE_CIS: Attagene CIS-FACTORIAL HepG2 Assay for human RAR-related Orphan Receptor Element (RORE) (AID 2282959); details: HepG2 Attagene cis-factorial RORE reporter, mRNA; actives raise or lower the signal
# How it was run: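 Cells were HepG2 carrying transfected cis-regulated reporter constructs, dosed for 24 hours. Total RNA was reverse-transcribed and reporter cDNA amplified, fluorescently labeled and sized by capillary electrophoresis. Activity was fitted bidirectionally relative to DMSO.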
# [5] = ATG_Sox_CIS: Attagene CIS-FACTORIAL HepG2 Assay for human SRY-box transcription factor (SOX) (AID 2282960); details: HepG2 Attagene cis-factorial SOX reporter, mRNA; actives raise or lower the signal
# How it was run: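 Transient MRTU transfection of HepG2; 24 h compound incubation; TriZol RNA, oligo(dT) RT, PCR, 6-FAM primer extension, HpaI cut, CE. Bidirectional fit, DMSO = baseline.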
# [6] = molecular target: Transcription factor Sp1 (Homo sapiens) (UniProt P08047); assay: ATG_Sp1_CIS: Attagene CIS-FACTORIAL HepG2 Assay for human Specificity Protein 1 (Sp1) (AID 2282961); details: HepG2 Sp1 cis-reporter transcription, actives raise or lower the signal
# Chain of Transcription factor Sp1 (Homo sapiens) (P08047 whole entry, looked up): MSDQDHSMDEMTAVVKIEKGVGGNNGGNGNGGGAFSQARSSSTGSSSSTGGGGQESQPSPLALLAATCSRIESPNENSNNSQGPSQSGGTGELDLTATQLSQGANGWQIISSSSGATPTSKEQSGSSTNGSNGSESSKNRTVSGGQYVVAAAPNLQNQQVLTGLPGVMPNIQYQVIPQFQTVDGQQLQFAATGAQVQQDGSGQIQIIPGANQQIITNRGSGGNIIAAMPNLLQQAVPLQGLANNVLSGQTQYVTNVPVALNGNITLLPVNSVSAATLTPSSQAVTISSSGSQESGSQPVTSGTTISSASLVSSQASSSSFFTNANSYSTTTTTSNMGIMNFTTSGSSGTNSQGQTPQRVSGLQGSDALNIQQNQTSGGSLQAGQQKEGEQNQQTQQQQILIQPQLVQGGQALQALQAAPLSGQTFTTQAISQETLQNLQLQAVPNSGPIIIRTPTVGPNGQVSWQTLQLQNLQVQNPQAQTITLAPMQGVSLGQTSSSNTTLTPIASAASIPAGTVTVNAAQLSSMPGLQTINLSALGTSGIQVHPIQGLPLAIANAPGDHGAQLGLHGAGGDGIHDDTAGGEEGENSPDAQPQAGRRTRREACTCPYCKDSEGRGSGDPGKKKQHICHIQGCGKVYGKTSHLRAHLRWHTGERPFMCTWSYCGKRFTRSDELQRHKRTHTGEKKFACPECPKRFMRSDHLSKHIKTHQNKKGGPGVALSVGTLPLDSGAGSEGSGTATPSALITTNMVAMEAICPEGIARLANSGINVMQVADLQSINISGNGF
# How it was run: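 Endogenous Sp1 activity was gauged in human liver HepG2 cells bearing transfected reporter units under a cis-regulating promoter. After 24 h dosing, reporter mRNA was quantified by RT-PCR with capillary electrophoresis, and activity fitted bidirectionally versus DMSO.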
# [7] = ATG_SREBP_CIS: Attagene CIS-FACTORIAL HepG2 Assay for human Sterol Regulatory Element Binding (SREBP) (AID 2282962); details: HepG2 Attagene cis-factorial SREBP reporter, mRNA; actives raise or lower the signal
# How it was run: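 Endogenous factor activity is measured in HepG2 through multiplexed reporter units under cis-element control. Following a 24 h incubation, reporter transcripts are reverse-transcribed, PCR-amplified and sized by capillary electrophoresis; activity is fitted in both directions relative to DMSO.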
# [8] = molecular target: Signal transducer and activator of transcription 3 (Homo sapiens) (UniProt P40763); assay: ATG_STAT3_CIS: Attagene CIS-FACTORIAL HepG2 Assay for human Signal Transducer and Activator of Transcription 3 (STAT3) (AID 2282963); details: HepG2, Attagene cis-factorial STAT3 reporter transcription; actives raise or lower the signal
# Chain of Signal transducer and activator of transcription 3 (Homo sapiens) (P40763 whole entry, looked up): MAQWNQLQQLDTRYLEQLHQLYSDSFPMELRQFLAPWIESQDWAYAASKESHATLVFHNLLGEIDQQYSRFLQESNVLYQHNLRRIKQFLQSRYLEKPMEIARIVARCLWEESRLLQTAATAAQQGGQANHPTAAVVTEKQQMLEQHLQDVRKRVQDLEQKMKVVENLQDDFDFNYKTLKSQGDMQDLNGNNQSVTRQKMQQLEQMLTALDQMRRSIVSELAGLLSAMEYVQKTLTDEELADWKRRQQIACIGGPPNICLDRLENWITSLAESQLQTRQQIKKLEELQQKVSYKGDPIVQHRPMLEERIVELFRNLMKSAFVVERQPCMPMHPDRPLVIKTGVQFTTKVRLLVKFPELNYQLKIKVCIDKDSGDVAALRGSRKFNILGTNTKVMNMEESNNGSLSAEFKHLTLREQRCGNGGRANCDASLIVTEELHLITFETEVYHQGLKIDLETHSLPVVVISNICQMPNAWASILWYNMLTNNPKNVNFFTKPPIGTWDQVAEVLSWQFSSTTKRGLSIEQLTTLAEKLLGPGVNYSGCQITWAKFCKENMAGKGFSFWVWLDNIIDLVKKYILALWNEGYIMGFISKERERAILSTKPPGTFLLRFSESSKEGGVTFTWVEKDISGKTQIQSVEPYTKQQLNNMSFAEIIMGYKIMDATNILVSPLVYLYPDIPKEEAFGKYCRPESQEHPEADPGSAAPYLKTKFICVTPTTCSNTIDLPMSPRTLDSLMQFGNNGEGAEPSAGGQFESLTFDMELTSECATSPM
# How it was run: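 Readout is reporter transcript quantified by RT-PCR and capillary electrophoresis, with 6-FAM primer extension and HpaI digestion. Total RNA is taken 24 h after dosing transiently transfected HepG2 carrying cis-regulated reporter units. Bidirectional fit against DMSO.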
# [9] = ATG_TA_CIS: Attagene CIS-FACTORIAL HepG2 Assay for human TA Basal Promoter (AID 2282964); details: HepG2 Attagene CIS-factorial TA basal promoter reporter; actives raise or lower the signal
# How it was run: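 Multiplexed mRNA reporter assay, HepG2, 24 h. Reporter cDNA amplified, 6-FAM primer-extended, HpaI-cut, CE-sized; DMSO = negative control and baseline.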
# [10] = ATG_PPRE_CIS: Attagene CIS-FACTORIAL HepG2 Assay for human Peroxisome Proliferator-activated Response Element (PPRE) (AID 2282958); details: HepG2 PPRE cis-element reporter, Attagene transcription factor profiling; actives raise or lower the signal
# How it was run: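 Cells are first transfected transiently with the multiplexed reporter library, then dosed for 24 h. Total RNA is reverse-transcribed, amplified, fluorescently end-labeled and HpaI-cut before capillary electrophoresis; activity is fitted bidirectionally against DMSO controls.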
smiles,measurement,setting,value
C=CC(=O)NC(C)(C)C,outcome,[1],inactive
same,outcome,[2],inactive
same,AC50,[3],26.9 µM (active)
same,outcome,[4],inactive
same,outcome,[5],inactive
same,outcome,[6],inactive
same,outcome,[7],inactive
same,outcome,[8],inactive
same,outcome,[9],inactive
C=CC(=O)NCOCCCC,outcome,[1],inactive
same,outcome,[2],inactive
same,AC50,[3],36.7 µM (active)
same,outcome,[10],inactive
same,outcome,[5],inactive
same,outcome,[6],inactive
same,outcome,[7],inactive
same,outcome,[8],inactive
same,outcome,[9],inactive
CCCCCCCCCC[N+](C)(CCCCCCCCCC)CCC[Si](OC)(OC)OC,AC50,[1],19.3 µM (active)
same,outcome,[2],inactive
same,AC50,[3],3.94 µM (active)
same,AC50,[10],19.9 µM (active)
same,AC50,[4],18.2 µM (active)
same,AC50,[6],21.1 µM (active)
same,AC50,[7],17 µM (active)
same,AC50,[8],18.1 µM (active)
same,outcome,[9],inactive
CC1OC(=O)C(C)OC1=O (centres undefined),outcome,[1],inactive
same,outcome,[2],inactive
same,outcome,[3],inactive
same,outcome,[10],inactive
same,outcome,[5],inactive
same,outcome,[6],inactive
same,outcome,[7],inactive
same,outcome,[8],inactive
same,outcome,[9],inactive
Nc1ccc(C(=O)O)cc1,outcome,[1],inactive
same,outcome,[2],inactive
same,outcome,[3],inactive
same,outcome,[10],inactive
same,outcome,[5],inactive
same,outcome,[6],inactive
same,outcome,[7],inactive
same,outcome,[8],inactive
same,outcome,[9],inactive
COc1ccc(-c2coc3cc(O)cc(O)c3c2=O)cc1,outcome,[1],inactive
same,outcome,[2],inactive
same,AC50,[3],24.9 µM (active)
same,AC50,[10],100 µM (active)
same,outcome,[5],inactive
same,outcome,[6],inactive
same,outcome,[7],inactive
same,outcome,[8],inactive
same,outcome,[9],inactive
CCC(C)(O)CCCC(C)C (centres undefined),outcome,[1],inactive
same,outcome,[2],inactive
same,outcome,[3],inactive
same,outcome,[10],inactive
same,outcome,[5],inactive
same,outcome,[6],inactive
same,outcome,[7],inactive
same,outcome,[8],inactive
same,outcome,[9],inactive
CC/C=C\CCOC(=O)c1ccccc1O,outcome,[1],inactive
same,outcome,[2],inactive
same,outcome,[3],inactive
same,outcome,[10],inactive
same,outcome,[5],inactive
same,outcome,[6],inactive
same,outcome,[7],inactive
same,outcome,[8],inactive
same,outcome,[9],inactive
C=CC(=O)O[C@H]1C[C@@H]2CC[C@@]1(C)C2(C)C,outcome,[1],inactive
same,outcome,[2],inactive
same,AC50,[3],1.52 µM (active)
same,AC50,[10],29.7 µM (active)
same,outcome,[5],inactive
same,AC50,[6],160 µM (active)
same,outcome,[7],inactive
same,outcome,[8],inactive
same,AC50,[9],141 µM (active)
CCC1(C)C(=O)N(Cl)C(=O)N1Cl (centres undefined),outcome,[1],inactive
same,AC50,[2],49.8 µM (active)
same,AC50,[3],58.6 µM (active)
same,outcome,[10],inactive
same,AC50,[5],37.9 µM (active)
same,outcome,[6],inactive
same,outcome,[7],inactive
same,outcome,[8],inactive
same,outcome,[9],inactive
CCNc1nc(NC(C)(C)C)nc(OC)n1,outcome,[1],inactive
same,outcome,[2],inactive
same,AC50,[3],10.3 µM (active)
same,outcome,[10],inactive
same,outcome,[5],inactive
same,outcome,[6],inactive
same,outcome,[7],inactive
same,outcome,[8],inactive
same,outcome,[9],inactive
C=C[Si](OCCOC)(OCCOC)OCCOC,outcome,[1],inactive
same,outcome,[2],inactive
same,AC50,[3],1.74 µM (active)
same,outcome,[10],inactive
same,outcome,[5],inactive
same,outcome,[6],inactive
same,outcome,[7],inactive
same,outcome,[8],inactive
same,outcome,[9],inactive
CCc1cccc(C)c1N(C(=O)CS(=O)(=O)O)C(C)COC (centres undefined),outcome,[1],inactive
same,outcome,[2],inactive
same,AC50,[3],29.2 µM (active)
same,outcome,[10],inactive
same,outcome,[6],inactive
same,outcome,[7],inactive
same,outcome,[8],inactive
same,outcome,[9],inactive
CCOC(=O)CC(=O)c1ccccc1,outcome,[1],inactive
same,outcome,[2],inactive
same,AC50,[3],10.4 µM (active)
same,outcome,[10],inactive
same,outcome,[5],inactive
same,outcome,[6],inactive
same,outcome,[7],inactive
same,outcome,[8],inactive
same,outcome,[9],inactive
CCCCCC1=CCCC1=O,outcome,[1],inactive
same,outcome,[2],inactive
same,AC50,[3],27.4 µM (active)
same,outcome,[10],inactive
same,outcome,[5],inactive
same,outcome,[6],inactive
same,outcome,[7],inactive
same,outcome,[8],inactive
same,outcome,[9],inactive
C=CC(=O)OCCCCCCOC(=O)C=C,outcome,[1],inactive
same,AC50,[2],75.7 µM (active)
same,outcome,[3],inactive
same,outcome,[10],inactive
same,outcome,[5],inactive
same,outcome,[6],inactive
same,AC50,[7],100 µM (active)
same,outcome,[8],inactive
same,outcome,[9],inactive
c1ccc2c(c1)[nH]c1ccccc12,outcome,[1],inactive
same,outcome,[2],inactive
same,AC50,[3],9.54 µM (active)
same,outcome,[10],inactive
same,outcome,[5],inactive
same,outcome,[6],inactive
same,outcome,[7],inactive
same,outcome,[8],inactive
same,outcome,[9],inactive
CCOC(=O)[C@H](O)[C@@H](O)C(=O)OCC,outcome,[1],inactive
same,outcome,[2],inactive
same,AC50,[3],52.4 µM (active)
same,outcome,[10],inactive
same,outcome,[5],inactive
same,outcome,[6],inactive
same,outcome,[7],inactive
same,outcome,[8],inactive
same,outcome,[9],inactive
CCOC(=O)c1ccc(C)cc1,outcome,[1],inactive
same,outcome,[2],inactive
same,AC50,[3],56.8 µM (active)
same,outcome,[10],inactive
same,outcome,[5],inactive
same,outcome,[6],inactive
same,outcome,[7],inactive
same,outcome,[8],inactive
same,outcome,[9],inactive
c1ccc(Nc2cccc3ccccc23)cc1,outcome,[1],inactive
same,AC50,[2],33.4 µM (active)
same,AC50,[3],8.67 µM (active)
same,outcome,[10],inactive
same,AC50,[5],48.1 µM (active)
same,AC50,[6],47.1 µM (active)
same,AC50,[7],60.4 µM (active)
same,outcome,[8],inactive
same,outcome,[9],inactive
O=C(O)C(F)(F)C(F)(F)C(F)(F)C(F)(F)C(=O)O,outcome,[1],inactive
same,outcome,[2],inactive
same,outcome,[3],inactive
same,outcome,[10],inactive
same,outcome,[5],inactive
same,outcome,[6],inactive
same,outcome,[7],inactive
same,outcome,[8],inactive
same,outcome,[9],inactive
COC(OC)(C(=O)c1ccccc1)c1ccccc1,AC50,[1],3.88 µM (active)
same,AC50,[2],66 µM (active)
same,AC50,[3],2.19 µM (active)
same,outcome,[10],inactive
same,outcome,[5],inactive
same,outcome,[6],inactive
same,outcome,[7],inactive
same,outcome,[8],inactive
same,outcome,[9],inactive
CC(C)(CO)COC(=O)C(C)(C)CO,outcome,[1],inactive
same,outcome,[2],inactive
same,outcome,[3],inactive
same,outcome,[10],inactive
same,outcome,[6],inactive
same,outcome,[7],inactive
same,outcome,[8],inactive
same,outcome,[9],inactive
O=C1c2ccccc2C(=O)c2cc(S(=O)(=O)O)ccc21,outcome,[1],inactive
same,outcome,[2],inactive
same,outcome,[3],inactive
same,outcome,[10],inactive
same,outcome,[5],inactive
same,outcome,[6],inactive
same,outcome,[7],inactive
same,outcome,[8],inactive
same,outcome,[9],inactive
CCCCCCOc1ccc(N)cc1,outcome,[1],inactive
same,outcome,[2],inactive
same,AC50,[3],26.8 µM (active)
same,outcome,[4],inactive
same,outcome,[6],inactive
same,outcome,[7],inactive
same,outcome,[8],inactive
same,outcome,[9],inactive
COc1ccc(C(=O)/C(Br)=C\C(=O)O)cc1,outcome,[1],inactive
same,AC50,[2],57.1 µM (active)
same,outcome,[3],inactive
same,AC50,[4],32.5 µM (active)
same,outcome,[5],inactive
same,AC50,[6],59 µM (active)
same,outcome,[7],inactive
same,outcome,[8],inactive
same,outcome,[9],inactive
CC(CC(C)C)=NO,outcome,[1],inactive
same,outcome,[2],inactive
same,outcome,[3],inactive
same,outcome,[4],inactive
same,outcome,[5],inactive
same,outcome,[6],inactive
same,outcome,[7],inactive
same,outcome,[8],inactive
same,outcome,[9],inactive
O=C(OCc1ccccc1)c1ccc(O)cc1,AC50,[1],63.7 µM (active)
same,AC50,[2],144 µM (active)
same,AC50,[3],26.8 µM (active)
same,outcome,[4],inactive
same,AC50,[5],100 µM (active)
same,outcome,[6],inactive
same,AC50,[7],72.8 µM (active)
same,outcome,[8],inactive
same,AC50,[9],100 µM (active)
